# Source: PubChem (National Center for Advancing Translational Sciences (NCATS))
# D3 antag = qHTS of D3 Dopamine Receptor Antagonist: qHTS; D(3) dopamine receptor (Homo sapiens), P35462; D3R cells, DiscoveRx beta-arrestin luminescence, antagonist mode; active compounds read low; max response, negative = inhibition, %; hit rate 2.5% among 360,000; AID 652054, 2013; in the data active = max response below about -50%; inconclusive = no clear call, values can overlap the other calls; note: % is set by controls: 0 for no effect and ±100 for the full control effect
# Target sequence (P35462 whole entry, looked up): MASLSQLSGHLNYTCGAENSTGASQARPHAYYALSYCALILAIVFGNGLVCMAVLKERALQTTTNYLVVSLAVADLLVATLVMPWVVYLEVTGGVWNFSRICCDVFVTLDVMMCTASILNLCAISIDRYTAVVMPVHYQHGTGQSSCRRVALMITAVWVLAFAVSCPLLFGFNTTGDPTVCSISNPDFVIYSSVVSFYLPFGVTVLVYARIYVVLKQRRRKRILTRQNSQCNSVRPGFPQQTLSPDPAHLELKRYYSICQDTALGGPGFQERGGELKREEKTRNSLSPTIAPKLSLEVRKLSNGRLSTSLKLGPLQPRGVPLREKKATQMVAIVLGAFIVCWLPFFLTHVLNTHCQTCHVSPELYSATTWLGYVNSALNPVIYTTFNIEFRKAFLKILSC
#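 Cells expressing the human receptor were seeded at 1500 cells/well, incubated overnight at 37 degrees C in 5% CO2, then exposed to library compounds with dopamine controls for 90 minutes at 37 degrees C before luminescent detection.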
# D3 ag = qHTS of D3 Dopamine Receptor Agonist: qHTS | D(3) dopamine receptor (Homo sapiens), P35462 | D3R DiscoveRx beta-arrestin cells, luminescence, 90 min | max activation, % | hit rate 0.58% among 410,000 | AID 652048, 2013; in the data active = max activation above about 30%; note: 0% is about no effect
#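 Agonist mode: compounds and dopamine controls were applied to plated cells for 90 min at 37 degrees C after an overnight attachment at 1500 cells/well. Luminescent read-out followed 30 - 60 minutes at room temperature with DiscoveRx detection reagent.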
# MmCpn inh = Inhibitors of TCP-1 ring complex (TRiC) of Methanococcus maripaludis (MmCpn): qHTS | AID 504842, 2011 | hit rate 0.031% among 330,000 | Chaperonin Mm-Cpn (Methanococcus maripaludis) | Potency, µM (doses to about 76.9 µM), without a hit: top-dose activity, negative = inhibition, actives largely listed as inhibitors | purified Mm-Cpn ATPase, ADP Transcreener TR-FRET; active = well fitted inhibition curve with a large enough effect; inconclusive = small, poorly fitted or top-dose-only effect; note: potency is the fitted concentration of half-maximal effect; % is set by controls: 0 for no effect and ±100 for the full control effect; nearly all actives have a fitted effect of over 80% in size
#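 Purified archaeal Mm-CPN (25nM final) preincubated 10 min at 37degC with compound, then 10uM ATP for 30 min at 37degC; ADP measured by HTRF Transcreener TR-FRET; buffer 30 mM TRIS pH 7.4, 100mM KCl, 5mM MgCl2, 1mM DTT.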
# Rango release inh = qHTS Assay for Inhibitors of RanGTP induced Rango (Ran-regulated importin-beta cargo) - Importin beta complex dissociation | Biochemical FRET Rango-importin beta, RanGTP-induced dissociation | Snurportin-1 (Homo sapiens) + GTP-binding nuclear protein Ran (Homo sapiens) + Importin … | AID 540253, 2011 | Potency, µM (highest dose often 46.1 µM), without a hit: at the top dose activity change, negative = inhibition | hit rate 0.071% among 340,000; note: potency is the fitted concentration of half-maximal effect; % of control where 0% means no effect; nearly all actives have a fitted effect of over 45% in size
#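 Compounds sat 5 min at room temperature with 0.1 uM Rango biosensor plus 0.25 uM importin beta, then FRET pre-read. RanGTP-RCC1 (0.6 uM Ran, 2mM GTP, 0.2 uM RCC1) added for 45 min, and the CFP/YFP post-read measured blocked complex dissociation.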
# TSG101-PTAP inh = qHTS Assay for Iinhibitors of HIV-1 Budding by Blocking the Interaction of PTAP/TSG101; Tumor susceptibility gene 101 protein (Homo sapiens), Q99816; Fluorescence polarization, FITC-PTAP peptide / Tsg101 binding; Potency, µM (highest dose often 115 µM), without a hit: at the top dose activity change, negative = inhibition, most hits filed as inhibitors; 340,000 tested, under 10 active; AID 493005, 2010; active = well fitted inhibition curve with a large enough effect in the main read-out, with a control signal flat, not every such curve was filed as active; inconclusive = small, poorly fitted or top-dose-only effect, or effect the other way, or a change in a side signal; inactive = no such curve, though single readings can be large or run the other way; note: potency is the fitted concentration of half-maximal effect; % of control where 0% means no effect
#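 FP read-out: FITC-PTAP peptide, 50 nM final, binding Tsg101 binding domain, 10 uM final; 20 min, r.t.; 10 mM HEPES pH 7.5, 0.15 M NaCl, 0.01% Tween 20, 3 mM EDTA, 0.1 mM TCEP.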
# Rango complex inh = qHTS Assay for Inhibitors of Rango (Ran-regulated importin-beta cargo) - Importin beta complex formation. Rango CFP/YFP FRET sensor + importin beta, 45 min. Importin subunit beta-1 (Homo sapiens), Q14974. Potency, µM (top dose mostly 92.2 µM), inactives show at the highest dose inhibition of complex formation. hit rate 0.031% among 340,000. AID 540263, 2011;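 note: potency is the fitted concentration of half-maximal effect; 0% = DMSO wells and 100% = buffer wells lacking importin beta; nearly all actives have a fitted effect of over 15% in size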
#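 FRET biosensor Rango (snurportin 1 IBB between N-terminal EYFP and C-terminal Cerulean), 50 nM in PBS/1 mM DTT/0.02% Tween-20/0.1% BSA, preincubated 5 min RT with compound; 0.125 microM importin beta added, 45 min RT, CFP/YFP FRET ratio read.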
# * = called active by the depositor; ? = inconclusive; . = no result shown; ! = not confirmed by another sample. Sampled rows, rich in hits. Any-hit rate of the full collection: about 2.9%. Unless noted, calls come from the whole dose curve.
SMILES,D3 antag,D3 ag,MmCpn inh,Rango release inh,TSG101-PTAP inh,Rango complex inh
COc1cccc(C(C(=O)NC(C)(C)C)N(CCc2ccccc2)C(=O)CCC(=O)Nc2cc(C)on2)c1OC (stereo not given),-13,-9,-1%,-16%,-7%,2%
CCC(=O)Nc1sc2c(c1C(N)=O)CCN(C(C)=O)C2,?,2,3%,5%,0%,4%
Cc1cccc(C)c1NC(=O)c1ccc(-c2cc(F)ccc2F)o1,-57*,-21,.,.,.,.
Fc1ccc(NC(=S)NC2CC3CCCC(C2)N3Cc2cccs2)cc1 (stereo not given),-54*,-16,2%,0%,0%,6%
Cc1ccc(S(=O)(=O)N(C)C)cc1NC(=O)C(C)N(C)CCOc1ccc(Cl)cc1 (stereo not given),-10,-5,-2%,5%,-2%,0%
Cc1ccc(NC(=O)C(=O)NCC(c2ccc3c(c2)OCO3)N2CCN(C)CC2)c(C)c1 (stereo not given),.,-4,.,.,.,.
COc1cccc(CN2CCC(n3nccc3NC(=O)CCCc3ccccc3)CC2)c1,-22,-13,1%,?,1%,0%
O=S(=O)(c1ccc(OCC(O)CN2CCN(c3ccccc3)CC2)cc1)N1CCOCC1 (stereo not given),0,43*,-3%,0%,-6%,-2%
O=C(/C=C/c1cccc(Cl)c1)c1nc2ccccc2[nH]1,-56*,-6,-20%,6%,-4%,3%
N#Cc1ccc2sn(-c3ccccc3)c(=O)c2c1,?,4,.,.,.,.
Cc1cccc(C)c1C(=NCCCN(C)C)c1ccccc1,-78*,-8,0%,-7%,-3%,0%
CC(C)c1ccc(NC(=O)CC2NCCNC2=O)cc1 (stereo not given),.,-1,.,.,.,.
C=CCc1ccc(OCCCCN2CCC(C)CC2)c(OC)c1,-59*,-19,-1%,-6%,-6%,-2%
COc1ccc(-c2nc(CN3CCN(Cc4cccc(Cl)c4)CC3)c(C)o2)cc1,-60*,-2,-2%,-11%,-2%,1%
O=C(CSCc1ccccc1Cl)NCc1ccc(Cl)c(Cl)c1,.,-9,.,.,.,.
CCOC(=O)c1ccc(NC(=O)CC2C(=O)N(c3ccc(F)cc3)C(=O)N2Cc2ccc(C)cc2)cc1 (stereo not given),.,-3,.,.,.,.
Cn1cccc1Cc1nnc(SCC(=O)N2CCCCCC2)n1-c1ccc(F)cc1,2,4,0%,10%,-4%,-3%
COc1cc(-c2nc(C(=O)NCC3CCCO3)cc3c2[nH]c2ccccc23)cc(OC)c1OC (stereo not given),88,33*,-3%,-16%,-5%,-6%
COC(=O)[C@@H]1[C@@H](C)N(Cc2ccccc2)C(=O)N[C@H]1c1ccccc1,19,10,.,8%,-5%,3%
CCc1nc2c(OCCOc3ccc(F)cc3)cccn2c1N(C)C(=O)c1cccs1,0,-9,.,.,.,.
CCC[C@@H](CN1CCC[C@H]1CN1C(N)=NC[C@@H]1Cc1ccccc1)N1C[C@@H]([C@H](C)CC)N(CCCC2CCCC2)C1=N,-97*,-39,0%,-16%,0%,?
COc1cc(-c2nc(-c3cccc(C)c3)no2)cc(OC)c1OC,40,58*,1%,-2%,0%,-4%
Cc1ccccc1-c1nc(S(=O)(=O)c2ccccc2)c(NCCN2CCOCC2)o1,-27,-17,.,.,.,.
Cc1ccc(Cl)cc1Nc1nc(-c2sc(NC(=O)c3ccco3)nc2C)cs1,60,4,-17%,-17%,0%,0%
Cn1c(-c2ccc(F)cc2)cnc1NCc1ccc(C#N)cc1,-73*,-1,1%,8%,-9%,0%
SMILES,D3 antag,D3 ag,MmCpn inh,Rango release inh,TSG101-PTAP inh,Rango complex inh
Cc1cc(N2CCN(C)CC2)nc2ccc(NC(=S)NCCCN3CCc4ccccc4C3)cc12,-84*,-20,2%,8%,-5%,2%
CCCNC(=O)NC(=O)CN1C(=O)NC(C)(c2ccc(C)cc2)C1=O (stereo not given),10,9,-10%,-10%,-3%,-3%
Cc1ccc(S(=O)(=O)N2CCC(C(=O)OCC(=O)N(C)CC(=O)Nc3ccc(F)cc3)CC2)cc1C,-8,5,0%,0%,-5%,1%
CC(OCCN1CCCC1)(c1ccc(F)cc1)c1ccc(F)cc1,-76*,-48,1%,-6%,1%,0%
C[C@]1(O)CC(=O)C=C[C@H]1Nc1ccccc1,-52*,-21,.,-1%,-1%,1%
OCCC1CN(Cc2cc(F)ccc2F)CCN1CCCc1ccccc1 (stereo not given),-86*,-18,-4%,-11%,-6%,2%
Cc1ccc2ccc(C(Nc3ccccn3)c3ccccc3)c(O)c2n1 (stereo not given),-59*,-17,1%,6%,-4%,0%
Cn1c(-[n+]2c(-c3ccccc3)cc(-c3ccccc3)cc2-c2ccccc2)nc2c([N+](=O)[O-])cccc21,-60*,-12,0%,5%,2%,3%
O=S(=O)(CCSc1nc2ccccc2o1)c1nc2ccccc2s1,-62*,-11,-4%,0%,-6%,-2%
Cc1cc(C)cc(NC(=O)CN2C(=O)COc3ccc(S(=O)(=O)Nc4ccccc4)cc32)c1,.,-16,.,.,.,.
CCc1ccc(-c2cc(C)no2)cc1S(=O)(=O)Nc1cccc(CN2CCCC2)c1,6,-16,-8%,2%,2%,0%
Cc1nc2ccc(S(=O)(=O)NC(CC(C)C)C(=O)NCc3ccc(Cl)cc3)cc2s1 (stereo not given),.,5,.,.,.,.
c1ccc(CN2CCN(Cc3c[nH]c4ccccc34)CC2)cc1,-60*,-46,2%,-6%,1%,1%
Cc1nn(-c2ccccc2)c2nc(C3CC3)cc(C(=O)Nc3cccc(F)c3)c12,.,5,.,.,.,.
CCCNC(=O)NC(=O)CN1C(=O)NC(C)(c2ccc3ccccc3c2)C1=O (stereo not given),3,35*,2%,1%,-1%,-3%
